Results published in PubChem BioAssay (Tox21).
Results filed as inconclusive are left out. Entries that show only a call come without a potency. Some structures have more than one record in an assay (separate samples or runs), and their calls can disagree. The source made the active and inactive calls. Calls come from the whole dose curve.
Potency is the fitted concentration of half-maximal effect.

These molecules were tested against 5-hydroxytryptamine receptor 2A (Homo sapiens) (UniProt P28223) (assay: 5-hydroxytryptamine receptor 2A (HTR2A) small molecule antagonists, cell-based qHTS assay (AID 1963586; note: nearly all actives have a fitted effect of over 45% in size)). Conditions: HTR2A-CHO cells, DOI-induced calcium flux, fluorescence; series mostly up to 61.5 µM.
5-hydroxytryptamine receptor 2A (Homo sapiens), sequence (P28223 whole entry, looked up): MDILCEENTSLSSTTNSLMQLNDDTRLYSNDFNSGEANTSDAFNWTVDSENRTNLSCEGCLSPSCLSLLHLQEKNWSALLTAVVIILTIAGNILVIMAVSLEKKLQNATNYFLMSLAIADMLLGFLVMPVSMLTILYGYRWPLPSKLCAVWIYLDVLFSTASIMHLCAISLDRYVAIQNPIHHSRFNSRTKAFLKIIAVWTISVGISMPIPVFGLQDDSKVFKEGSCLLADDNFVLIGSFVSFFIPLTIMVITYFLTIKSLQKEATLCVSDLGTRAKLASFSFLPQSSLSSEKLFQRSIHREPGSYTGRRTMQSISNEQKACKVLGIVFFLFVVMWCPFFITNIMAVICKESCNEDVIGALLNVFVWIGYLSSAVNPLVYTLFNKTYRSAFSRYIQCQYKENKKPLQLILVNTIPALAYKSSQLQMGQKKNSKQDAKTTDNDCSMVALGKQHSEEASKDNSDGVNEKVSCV
From the text: National Center for Advancing Translational Sciences [NCATS]
Division of Preclinical Innovation [DPI]
U.S. Environmental Protection Agency [EPA]
National Institutes of Environmental Health Sciences [NIEHS]
National Toxicology Program [NTP]
U.S. Food and Drug Administration [FDA]
The HTR2A receptor is a subtype of the 5-HT2 receptor that belongs to the serotonin receptor family and is a G protein-coupled receptor (GPCR). The HTR2A-CHO cell line stably expressing human 5-hydroxytryptamine receptor 2A (HTR2A) can be used for screening antagonists of interactions between 5-HT2 and its ligands. The HTR2A-CHO calcium flux assay is a homogeneous fluorescence-based assay for detecting the intracellular calcium level using FDSS kinetic plate reader system.
Tox21 Assay Protocol Summary:
HTR2A-CHO cells were dispensed at 2000 cells/3uL/well in 1536-well black-clear bottom plates using a Multidrop Dispenser. After the assay plates were incubated at a 37 C/5% CO2 incubator for 18 h, 3 uL of Dye Loading Buffer was transferred to the assay plate by a Flying Reagent Dispenser. The assay plates were incubated at 37 C for 1h. For antagonist mode, 23 nL of compounds dissolved in DMSO, positive controls or DMSO only was transferred to the assay plate by a pin tool. After 5 min incubation at room temperature, 1.5 uL of 4-Iodo-2,5-dimethoxy-alpha-methylbenzeneethanamine hydrochloride (DOI) at 4nM was added to each well. The fluorescence intensity in the plates was measured using FDSS 7000EX kinetic plate reader for 3 min at 1 sec intervals.
With `C1CCSC1` the Potency was “inactive”. In the case of `CC(C)CCOCCC(C)C`, the Potency is reported as “inactive”. In the case of `CCCCc1ccc2cccc(S(=O)(=O)O)c2c1`, the Potency is reported as “inactive”. For `COc1ccc(NC(C)=O)cc1`, the Potency was “inactive”. With `O=C(O)c1ccc(CO)o1` the Potency was “inactive”. In the case of `CC(=O)N[C@H]1[C@H]([C@H](O)[C@H](O)CO)OC(C(=O)O)=C[C@@H]1N=C(N)N`, the Potency is reported as “inactive”. For `C[C@@H](O)[C@H]1C(=O)N2C(C(=O)O)=C(SCCN=CN)C[C@H]12`, the Potency was “inactive”. In the case of `CC(C)c1ccc(C=O)cc1`, the Potency is reported as “inactive”. `O=C1CCCCCCCCCCCCCCCO1` was tested, and the Potency was “inactive”. In the case of `CCC(C)NC(N)=O` (stereo not given), the Potency is reported as “inactive”. For `Cc1cc(C)cc(OCC2CNC(=O)O2)c1` (stereo not given), the Potency was “inactive”. With `CCCCC(CC)C(=O)OCCOCCOCCOC(=O)C(CC)CCCC` (stereo not given) the Potency was “inactive”. In the case of `C[N+](C)(C)CC[N+]1(C)Cc2c(Cl)c(Cl)c(Cl)c(Cl)c2C1`, the Potency is reported as “inactive”. For `O=C(O)c1ccc([N+](=O)[O-])cc1`, the Potency was “inactive”. In the case of `CC(=O)/C=C/c1ccco1`, the Potency is reported as “inactive”. For `Clc1ccc2c(c1)Nc1ccccc1S2`, the Potency was “inactive”. With `O=c1[nH][nH]c(=O)c2cc([N+](=O)[O-])ccc12` the Potency was “inactive”. With `Nc1c(NC/C=C\COc2cc(CN3CCCCC3)ccn2)c(=O)c1=O` the activity, negative = inhibition was -23.4% [at 12.7 µM] (inactive). For `Nc1c(Br)cc([N+](=O)[O-])cc1Br`, the Potency was “inactive”. With `C[C@@H]1CCC[C@H](C)N1` the Potency was “inactive”. With `CCC/C=C/C=O` the Potency was “inactive”. `CCCC(C)CO` (stereo not given) was tested, and the Potency was “inactive”. For `C=CC(=O)NCOCCCC`, the Potency was “inactive”. `O=C(O)CNC(=O)c1ccccc1I` was tested, and the Potency was “inactive”. In the case of `NCCNCCNCCN`, the Potency is reported as “inactive”. `Cc1ccc(N)cc1[N+](=O)[O-]` was tested, and the Potency was “inactive”. In the case of `C=CCCCCCCCCCCCCCCCC`, the activity, negative = inhibition is reported as -3.97% [at 5.62 µM] (inactive). With `CCCCC(CC)COC(=O)CCCCCCCC(=O)OCC(CC)CCCC` (stereo not given) the Potency was “inactive”. With `CCCCOCCOCCOCCO` the Potency was “inactive”. In the case of `O=C1OCCO1`, the Potency is reported as “inactive”. With `Nc1ccc(Oc2ccc(Cl)cc2)cc1` the Potency was “inactive”. In the case of `NCCN1CCNC1=O`, the Potency is reported as “inactive”. For `C=C(C)C(=O)OCCNC(C)(C)C`, the Potency was “inactive”. In the case of `CCO[Si](C)(OCC)OCC`, the Potency is reported as “inactive”. `O=C(COc1ccc(Cl)cc1)N1CCN(Cc2ccc3c(c2)OCO3)CC1` was tested, and the Potency was 29.8 µM (active) and inactive. For `CCCCCCOC(=O)c1ccccc1O`, the Potency was “inactive”. For `O=C(O)Cc1cccc(-c2cc(CCCCCCc3ccc(O[C@H]4O[C@H](CO)[C@@H](O)[C@H](O)[C@@H]4O)c(-c4cccc(CC(=O)O)c4)c3)ccc2O[C@H]2O[C@H](CO)[C@@H](O)[C@H](O)[C@@H]2O)c1`, the activity, negative = inhibition was 2.29% [at 0.233 µM] (inactive). `CC(=O)N[C@@H](Cc1ccc(O)cc1)C(=O)O` was tested, and the Potency was “inactive”. For `C=CCOCC(CO)(COCC=C)COCC=C`, the Potency was “inactive”. In the case of `CC(C)CC(C)O` (stereo not given), the Potency is reported as “inactive”.
